{"source": "PubChem BioAssay AID652017", "about": "(The Scripps Research Institute Molecular Screening Center, 2013)", "note": "About 3,800 (1%) of roughly 370,000 compounds were called active. Many of the other results were omitted from the sample, so actives are more common in it than they were. Values without a mark were called inactive. Cut-off read from the data, not from the text of the source: active = activation above about 7.8%; inactive = the rest.", "data": [{"assay": "SMARCA2 (BRM) function activators, primary screen, cell-based, luminescence, high throughput (AID 652017);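 note: 0% = vehicle wells and 100% = reference activator wells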", "details": "MG213 cells, MMTV-luciferase reporter, dexamethasone, overnight; at 9.1 µM; active compounds read high", "values": [{"smiles": "COc1ccc(N(CC(=O)Nc2ccc(C)cc2C)S(=O)(=O)c2ccccc2[N+](=O)[O-])c(OC)c1", "activation": "-0.94%"}, {"smiles": "O=C(c1ccccc1)c1ccc(-c2ccccc2C(=O)NC2CCCCN(Cc3ccc(Cl)cc3)C2=O)cc1", "note": "(stereo not given)", "activation": "-0.95%"}, {"smiles": "Cc1cccc(OC(C)C(=O)N2CCc3ccccc3C2)c1", "note": "(stereo not given)", "activation": "-2.36%"}, {"smiles": "CC(=O)c1cc(-c2ccc3ccccc3c2)c(=O)n2c1CCC2", "activation": "-0.02%"}, {"smiles": "Cc1cccc(-n2nc3c(c2NC(=O)c2cc4ccccc4o2)CS(=O)(=O)C3)c1", "activation": "-1.69%"}, {"smiles": "O=C(NCc1ccccc1Cl)C1CCCO1", "note": "(stereo not given)", "activation": "-4.52%"}, {"smiles": "S=C(NCCC1=CCCCC1)Nc1ccccc1", "activation": "2.03%"}, {"smiles": "Cc1cc(Cl)ccc1C(=O)C1CCCN(C(=O)c2ccc3c(c2)OCO3)C1", "note": "(stereo not given)", "activation": "0.89%"}, {"smiles": "COC(=O)c1ccc(CSc2nnc(N)s2)o1", "activation": "-1.46%"}, {"smiles": "O=C(O)c1ccc(COc2c(F)c(F)cc(F)c2F)o1", "activation": "8.75% (active)"}, {"smiles": "COc1ccc(CC2c3cc(OC)c(OC)cc3CC[N+]2(C)CCC(=O)OCCCCCOC(=O)CC[N+]2(C)CCc3cc(OC)c(OC)cc3C2Cc2ccc(OC)c(OC)c2)cc1OC", "note": "(stereo not given)", "activation": "11.4% (active)"}, {"smiles": "CC(C)CNC(=O)OCc1cn(Cc2ccc(F)cc2)nn1", "activation": "-0.88%"}, {"smiles": "CCOC(=O)c1sc(/N=C/Nc2nc(C)c(C(=O)OCC)s2)nc1C", "activation": "-0.22%"}, {"smiles": "Cc1ccnc(Nc2nc3ccccc3s2)n1", "activation": "10.6% (active)"}, {"smiles": "O=C(CNC(=O)c1cc2c(s1)CCC2)Nc1ccccc1Br", "activation": "3.62%"}, {"smiles": "Cc1ccc(NC(=S)N2CCN(c3ncccn3)CC2)cc1C", "activation": "2.65%"}, {"smiles": "CSc1nnc(SCc2nc3sc(C(=O)O)c(C)c3c(=O)[nH]2)s1", "activation": "-1.68%"}, {"smiles": "CC(C)CC1NC(=O)c2cc(Cl)ccc2-n2c1nc1ccccc1c2=O", "note": "(stereo not given)", "activation": "-0.02%"}, {"smiles": "N#C/C=C1\\Sc2ccccc2C(=O)N1CC(=O)N1CCN(S(=O)(=O)c2ccccc2)CC1", "activation": "6.51%"}, {"smiles": "Cn1c(Cc2cccs2)nnc1SCC(=O)Nc1ccccc1", "activation": "4.18%"}, {"smiles": "COc1ccc(OCc2cccc(C(=O)N3CCCC3)c2)cc1", "activation": "7.84% (active)"}, {"smiles": "Cc1nn(Cc2ccc(F)cc2)c(C)c1NC(=O)c1cccnc1Cl", "activation": "11.7% (active)"}, {"smiles": "CCC(C)N(C)C1CCN(C(=S)Nc2ccc(OC)cc2)CC1", "note": "(stereo not given)", "activation": "8.91% (active)"}, {"smiles": "COc1ccccc1C1=CC(=O)CCC1", "activation": "1.01%"}, {"smiles": "COC(=O)C1CN(Cc2cn(Cc3ccc(F)cc3)nn2)CCS(=O)(=O)N1Cc1ccc(Cl)cc1", "note": "(stereo not given)", "activation": "-3.03%"}, {"smiles": "C/C(=N\\NC(=S)NCc1ccccc1)C1CCCCC1", "activation": "1.15%"}, {"smiles": "O=C(CSc1n[nH]c(-c2cccnc2)n1)Nc1ccnc2ccccc12", "activation": "-1.59%"}, {"smiles": "O=C(Cn1ncc(N2CCCC2)c(Br)c1=O)c1ccc(Cl)cc1", "activation": "9.66% (active)"}, {"smiles": "O=C(NC1CCCC1)C(=O)c1c[nH]c2ccccc12", "activation": "10.3% (active)"}, {"smiles": "C=CC(=O)OCCOCCOCCOCCOC(=O)C=C", "activation": "13.1% (active)"}, {"smiles": "Nc1[nH]c(/C=C2/CCCCC2n2[nH]c(=O)n(-c3ccccc3)c2=O)c(Cc2ccccc2)[n+]1Cc1ccccc1", "note": "(stereo not given)", "activation": "-4.04%"}, {"smiles": "O=C1Oc2ccccc2C(=O)/C1=C/c1ccccc1O", "activation": "1.29%"}, {"smiles": "CCOC(=O)C1(Cc2ccccc2)CCN(Cc2cn(C(C)=O)c3ccccc23)CC1", "activation": "-3.37%"}, {"smiles": "COc1ccc(N(CC(=O)NC(C)(C)C)C(=O)c2ccco2)cc1", "activation": "-1.03%"}, {"smiles": "CCOC(=O)[C@]12CCCC=C1N(Cc1ccc(OC)cc1)C(=O)[C@@H]2CC(=O)N1CCOCC1", "activation": "1.91%"}, {"smiles": "O=C(Nc1cccc(Cl)c1)OC1CC2CC1[C@H]1CCCCN1[C@H]2Cc1ccccc1", "note": "(stereo not given in full)", "activation": "-2.01%"}, {"smiles": "COc1ccc(CN2CCOC2=O)cc1OC", "activation": "-2.13%"}, {"smiles": "O=S1(=O)c2c(cccc2N2CC[C@H](O)C2)O[C@@H]2CCN1C2", "activation": "-1.6%"}, {"smiles": "COc1ccc(S(=O)(=O)N(C)C)cc1NC(=O)CSc1ncccn1", "activation": "1.65%"}, {"smiles": "NC(=O)Cc1ccc2sc(-c3ccccc3)nc2c1", "activation": "2.7%"}, {"smiles": "O=C(c1cccs1)C1C(c2ccc(Br)cc2)NC(=S)NC1(O)C(F)(F)F", "note": "(stereo not given)", "activation": "9.18% (active)"}, {"smiles": "CCOC(=O)c1ccccc1NC(=O)c1c(N)n(C)c(=O)[nH]c1=O", "activation": "-0.83%"}, {"smiles": "Cc1cc(C(=O)NNC(=S)NC(C)c2ccccc2)cs1", "note": "(stereo not given)", "activation": "-0.96%"}, {"smiles": "COc1cccc(C(=O)Oc2cc(C)[nH]c(=O)c2[N+](=O)[O-])c1", "activation": "0.69%"}, {"smiles": "CN1CCN(CCCNC(=O)c2ccc(/C=C3\\Oc4ccccc4N(Cc4ccc(Cl)cc4)C3=O)cc2)CC1", "activation": "10.6% (active)"}, {"smiles": "O=C1CCC2(CCC(c3ccc(Cl)cc3)CC2)N1CCO", "note": "(stereo not given)", "activation": "-3.07%"}, {"smiles": "CC1CCN(c2ccc(-c3ccc(NC(=O)c4ccco4)cc3)nn2)CC1", "activation": "3.83%"}, {"smiles": "COc1ccc(N=C(C)c2sc3ccccc3c2O)cc1", "activation": "11.4% (active)"}, {"smiles": "COc1ccc(-c2cc(NC=O)c3ncc(-c4cccc(C(=O)N(C)C)c4)n3c2)c(OC)c1", "activation": "-4.41%"}, {"smiles": "O=C(OC12CCCN(C1)/C(=C/c1ccccc1)C2)c1ccco1", "note": "(stereo not given)", "activation": "-4.02%"}, {"smiles": "Cc1ccc(OCCCCc2c(C)n[nH]c2C)cc1", "activation": "-4.25%"}, {"smiles": "CCN(CC)C(=O)CSc1nnc(-c2cccc(OC)c2)o1", "activation": "8.29% (active)"}, {"smiles": "O=S1(=O)C[C@@H](N2CCN(CCO)CC2)[C@H](COCc2ccccc2)N1", "activation": "-4.94%"}, {"smiles": "Cn1c(SCC(=O)Nc2cccc(NC(=O)c3cccs3)c2)nnc1-c1ccncc1", "activation": "2.18%"}, {"smiles": "Cc1n[nH]c(=O)nc1N/N=C/c1cccs1", "activation": "9.22% (active)"}, {"smiles": "CCOc1ccc(OCc2cccc(C(=O)N(CC)CC)c2)cc1", "activation": "6.12%"}, {"smiles": "COc1cccc(CSc2nnc(-c3cccnc3)n2Cc2ccccc2)c1", "activation": "-3.94%"}, {"smiles": "CC1CCN(C(=O)c2ccc3c(=O)n4c(nc3c2)CCCCC4)CC1", "activation": "-1.07%"}, {"smiles": "O=C(C[C@H]1CC[C@@H](NC(=O)c2ccncc2)[C@@H](CO)O1)NCC1CC1", "activation": "-1.73%"}, {"smiles": "COc1ccc(Cn2cc(CN3[C@@H](CC(C)C)COc4cc(Br)ccc4S3(=O)=O)nn2)cc1", "activation": "0.39%"}, {"smiles": "CC(=O)Nc1cc(-c2ccc(N3CCN(C)CC3)cc2)cn2c(-c3ccc(F)cc3)cnc12", "activation": "12.3% (active)"}, {"smiles": "CC(C)(C)N1CC(c2nc3ccccc3n2Cc2ccc(F)cc2)CC1=O", "note": "(stereo not given)", "activation": "4.59%"}, {"smiles": "Cc1ccc2nnn(Cc3cccc(C(C)(C)C)c3O)c2c1", "activation": "-2.51%"}, {"smiles": "Cc1ccc(C(=O)CSc2ccccc2C(=O)O)cc1", "activation": "9.24% (active)"}, {"smiles": "CC(=O)Nc1ccc(Nc2nc3c(S(=O)(=O)c4ccc(C)c(C)c4)nnn3c3ccccc23)cc1", "activation": "0.7%"}, {"smiles": "COc1ccc(N2CCN(CCNS(=O)(=O)c3ccc([N+](=O)[O-])cc3)CC2)cc1", "activation": "-3.04%"}, {"smiles": "CCOC(=O)[C@]12CCCCC/C=C\\1N(Cc1ccc(OC)cc1)C(=O)[C@H]2CC(=O)N1CCOCC1", "activation": "-3.81%"}, {"smiles": "O=C(Nc1nnc(CCc2ccccc2)s1)C1CCCO1", "note": "(stereo not given)", "activation": "8.46% (active)"}, {"smiles": "CC(=O)c1cc(CN2CCC(n3nccc3NC(=O)c3ccccc3Cl)CC2)cs1", "activation": "-2.24%"}, {"smiles": "COC(=O)[C@]12C[C@H](CC(=O)NCc3ccccc3)C(=O)N(Cc3ccccc3)C1=C[C@H](COCc1ccccc1)O[C@@H]2C", "activation": "2.84%"}, {"smiles": "C=CCN1C(=O)[C@@H](CC(=O)N2CCN(C(=O)c3ccco3)CC2)[C@]2(C(=O)OC)CCCCC=C12", "activation": "-3.14%"}, {"smiles": "Cc1ccc(C(=O)NNC(=O)c2cccs2)cc1", "activation": "9.31% (active)"}, {"smiles": "COc1ccc(Cl)cc1NC(=O)CN(C)CC(=O)Nc1ccc2c(c1)OCO2", "activation": "-3.2%"}, {"smiles": "Cc1ccc(CN(N=Nc2nonc2N)c2nonc2N)c(C)c1", "activation": "-3.9%"}, {"smiles": "COc1ccc(CCNC(=O)CSc2nc3c([nH]2)c(=O)n(C)c(=O)n3C)cc1", "activation": "-2.8%"}, {"smiles": "CC(C)(COC(=O)Nc1ccccc1)COC(=O)Nc1ccccc1", "activation": "-1.85%"}, {"smiles": "COc1ccc(CNS(=O)(=O)c2ccc(NC(=O)N3CCCCC3)cc2)cc1", "activation": "-3.18%"}, {"smiles": "CCOC(=O)c1cnc2ccc(F)cc2c1Nc1ccc2c(c1)OCCO2", "activation": "-4.81%"}, {"smiles": "CCC(c1ccc(NC(=O)OC(C)(C)C)cc1)c1cc(OC)cc(OC)c1", "note": "(stereo not given)", "activation": "-2.7%"}, {"smiles": "O=C(O)CN1c2cccc3cccc(c23)S1(=O)=O", "activation": "-0.74%"}, {"smiles": "Cc1ccc(SCC(=O)NC(=O)NCc2ccco2)c(C)c1", "activation": "-0.59%"}, {"smiles": "O=C(CSc1nc2ccccc2s1)NN=Cc1ccc(O)cc1O", "activation": "-6.37%"}, {"smiles": "Cc1ccc(OCc2nnc(SC/C=C/c3ccccc3)n2Cc2ccco2)cc1", "activation": "-4.07%"}, {"smiles": "COC(=O)C1=C(C)N(Cc2ccc(F)cc2)C(=S)NC1c1cccc(Cl)c1", "note": "(stereo not given)", "activation": "-3.14%"}, {"smiles": "CC(=O)c1ccc(S(=O)(=O)Nc2ccc(C(=O)NCC(c3ccccc3)N(C)C)cc2)cc1", "note": "(stereo not given)", "activation": "5.98%"}, {"smiles": "Cc1nc(N=C(N)N)nc2c(C)cccc12", "activation": "18.7% (active)"}, {"smiles": "CC(=O)Nc1nc2ncccn2c1-c1ccc(C(F)(F)F)cc1", "activation": "-1.69%"}, {"smiles": "Cc1nc2ccccc2nc(=O)c1NNc1ccc([N+](=O)[O-])cc1", "activation": "2.04%"}, {"smiles": "COc1ccc(CCNC(=O)CCNS(=O)(=O)c2cc(Br)cnc2N)cc1OC", "activation": "-1.13%"}, {"smiles": "Cc1ccc(CSc2nnc(SCC(=O)NN=Cc3cc(Br)ccc3F)s2)cc1", "activation": "-6.75%"}, {"smiles": "COc1ccc(C(=O)OCCN2CCN(C3CN(Cc4cn(Cc5ccccc5F)nn4)S(=O)(=O)C3)CC2)cc1OC", "note": "(stereo not given)", "activation": "-1.26%"}, {"smiles": "COC[C@@H]1CCCN1c1ccc2c(c1)O[C@H](C)CCN(C1CC1)S2(=O)=O", "activation": "-0.54%"}, {"smiles": "O=c1c2c(nc3n1CCCCC3)sc1c(O)cccc12", "activation": "10.3% (active)"}, {"smiles": "COc1cccc2cc(/C(C)=N/NC(=O)c3ccco3)oc12", "activation": "5.77%"}, {"smiles": "COC(=O)C1CN(CCc2ccccc2)CCS(=O)(=O)N1Cc1cccc(Cl)c1", "note": "(stereo not given)", "activation": "-3.45%"}]}]}
